The list is not random: actives were taken first. Their share in the collection is about 1.3%.
AI-2 QS modul: modulates the Vibrio harveyi AI-2 quorum sensing system | AID 2094 | Vibrio harveyi JMH597 AI-2 luminescence/OD600 ratio, 9 h; stronger effect = lower value; strain lacks LuxN and CqsS sensors; 0 = neutral-control median | 0.4% of 300,000 active | activity change, % at 7.5 µM; in the data active = activity change below about -75%, passing the limit was not always enough;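 note: luminescence divided by OD600 gain over 9 h not by final OD600 alone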
Statin myotox sup: protects C2C12 myotubes from simvastatin toxicity; ATP luminescence, 48 h; scaled: DMSO 0, geranylgeraniol control 100; rescue of ATP level, % at 7.49 µM; 0.78% of 330,000 active; AID 602340;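 active = mean ATP rescue above about 67%, or every replicate alone reaching that limit, limit read from the data, passing the limit was not always enough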;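 note: myotubes were challenged with 10 µM simvastatin during compound exposure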
PGC1a acetyl inh: PGC1a acetylation modulation, inhibitor mode; 0.17% of 350,000 active; AID 651687; inhibition, % at 15.6 µM; U2OS PGC1a acetylation, AlphaScreen anti-acetyl-lysine; with virally co-expressed GCN5 acetyltransferase;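 active = every replicate shows inhibition of at least 40%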;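 note: 0% = neutral control wells and 100% = positive control wells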
Rce1 inh: inhibitors of yeast Ras-converting enzyme; yeast membranes, quenched prenylated peptide cleavage fluorescence; calls only; 0.27% of 290,000 active; AID 2563;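 active = fall in fluorescence gain of 50% or more versus controls, with final raw signal at or below 3038400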;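 note: plate controls were neutral control wells for no effect and wells lacking membranes for full effect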
Target sequence (Q03530 whole entry, looked up): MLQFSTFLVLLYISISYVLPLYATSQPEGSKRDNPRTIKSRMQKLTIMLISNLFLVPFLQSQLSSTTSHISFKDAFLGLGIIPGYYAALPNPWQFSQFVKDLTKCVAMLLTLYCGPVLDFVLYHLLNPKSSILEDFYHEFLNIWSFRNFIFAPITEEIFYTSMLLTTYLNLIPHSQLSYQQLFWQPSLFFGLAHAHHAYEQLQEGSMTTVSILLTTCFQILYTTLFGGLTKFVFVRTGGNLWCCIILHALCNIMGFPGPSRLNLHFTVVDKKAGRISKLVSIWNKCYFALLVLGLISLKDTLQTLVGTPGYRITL
HIF act: HIF pathway transcriptional activation; AID 1910; activation, % at 7.5 µM (by protocol); U2OS HRE-luciferase reporter, luminescence; normalized: DMSO 0%, desferrioxamine 100%; 0.32% of 300,000 active;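 active = mean activation of at least 10% of the iron chelator positive control signal, with at least half of replicates also reaching 10%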
Starred values were filed as active, the others as inactive; i = inactive; x = no result shown; + = active, no number.

SMILES	AI-2 QS modul	Statin myotox sup	PGC1a acetyl inh	Rce1 inh	HIF act
CCOC(=O)c1c(NC(=O)/C=C/C(=O)O)sc(C)c1-c1ccc(C(C)(C)C)cc1	13	x	47*	i	-4
Cc1ccc(Nc2nc(N)nc(CN3CCCCCC3)n2)cc1	5	1	-3	i	0
Cc1ccccc1-c1n[nH]c(=S)o1	36	7	9	i	0
O=C1NC(=NCc2ccccc2)NC1(c1ccccc1)c1ccccc1	x	101*	5	x	x
O=C(CCc1ccccc1)Nc1ccc(N2CCOCC2)c(Cl)c1	22	113*	2	i	0
CCN(CC)c1ccc(/C=N/NC(=O)c2ccco2)c(O)c1	-27	x	12	i	78*
Cc1ccc(C2=NS(=O)(=O)N(C)C(C(=O)NC3CCCC3)=C2)cc1	23	0	37	i	31*
C[C@@H]1CN([C@@H](C)CO)C(=O)c2cc(NC(=O)Cn3cnnn3)ccc2O[C@@H]1CN(C)Cc1ccc(Oc2ccccc2)cc1	x	20	3	x	x
Nc1ccc2nc(-c3ccccc3)[nH]c2c1	7	x	x	+	5
CCN(CC)C(=O)CSC1=Nc2ccccc2C2=NC(c3ccccc3)C(=O)N12 (configuration not stated)	11	-1	3	i	1
C[C@H](CO)N1C[C@H](C)[C@H](CN(C)S(=O)(=O)c2ccc(F)cc2)Oc2ccc(NC(=O)CCC(F)(F)F)cc2C1=O	x	-13	1	x	x
O=c1cc(N2CCOCC2)[nH]c(=O)n1C1CCCCC1	11	122*	-4	i	0
CCCNC(=O)N1CC2(CN(S(=O)(=O)c3cccc(OC)c3)C2)c2c(n(C)c3cc(OC)ccc23)[C@H]1CO	x	x	-2	x	x
CC(C)C#Cc1cnc2c(c1)C(=O)N([C@@H](C)CO)C[C@H](C)[C@@H](CN(C)C(=O)Nc1cccc(F)c1)O2	x	x	5	x	x
COc1ccc(/C=C(\C#N)c2nc3ccccc3[nH]2)cc1O	9	-50	x	i	13*
C=CCN1C(=O)[C@@]2(O[C@@H](CCO)[C@H]([Si](C)(C)c3ccc(OC)cc3)[C@H]2C)c2cc(NC(C)=O)ccc21	x	x	10	x	x
O=C(Nc1ccc2c(c1)OCO2)N[C@H]1CC[C@@H](CCNC(=O)C2CCOCC2)O[C@H]1CO	x	2	-4	x	x
Cc1ccc(S(=O)(=O)Nc2ccc3c(c2)CC(=O)N([C@H](C)CO)C[C@H](C)[C@H](CN(C)Cc2ccc(Cl)c(Cl)c2)O3)cc1	x	5	0	x	x
Oc1cccc2ccc(Nc3ccccn3)nc12	-86*	x	x	i	-8
c1ccc(-n2nnnc2SCc2cn3cccnc3n2)cc1	6	7	-4	+	0
COCCOc1cc(NC(=O)c2cccc(OC)c2)c(Cl)cc1Cl	6	x	x	i	0
CN(Cc1cc(Cl)cc(Cl)c1)CC(C(=O)c1ccccc1)c1ccccc1 (configuration not stated)	x	8	17	x	x
CC(C)CC#Cc1cnc2c(c1)C(=O)N([C@@H](C)CO)C[C@@H](C)[C@@H](CN(C)C(=O)c1cccc(F)c1)O2	x	-2	2	x	x
COc1ccc(-c2oc3ccc(N4CCOCC4)cc3c2C#Cc2ccc(N)cc2)cc1	6	-33	x	+	-2
CCc1ccc(C2C(=O)c3ccccc3C2=O)cc1	16	x	7	i	16*
SMILES	AI-2 QS modul	Statin myotox sup	PGC1a acetyl inh	Rce1 inh	HIF act
C[C@@H]1CN([C@@H](C)CO)C(=O)c2cc(-c3ccccc3)cnc2O[C@@H]1CN(C)C(=O)Cc1ccccn1	x	-5	11	x	x
C[C@H]1CN([C@@H](C)CO)C(=O)Cc2cc(NS(=O)(=O)c3ccc(F)cc3)ccc2O[C@@H]1CN(C)Cc1ccc(Cl)c(Cl)c1	x	69*	-5	x	x
C[C@@H]1CCCCO[C@@H](CN(C)C(=O)NC2CCCCC2)[C@H](C)CN([C@H](C)CO)C(=O)c2cc(NS(=O)(=O)c3cccs3)ccc2O1	x	-20	13	x	x
Cc1nc(NC(=O)c2cccc(-c3cc4ccccc4oc3=O)c2)ccc1Br	14	x	x	+	0
O=C(CN1CCOCC1)N1c2ccccc2Sc2ccc(Cl)cc21	x	4	x	x	x
Cc1csc2nc(=O)c3ccccc3n12	12	x	7	+	0
Cc1ccc(C(=O)Nc2c(C(=O)N3CCOCC3)cnn2-c2ccccc2)cc1	19	111*	-13	i	0
